According to PubChem BioAssay (NCI):
The panel holds about 83,000 compounds, 20% with a hit somewhere; the sample as a whole holds those more often.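 Testing used 96-well plates and a 48-hour single-concentration exposure. Example: -40 means 40% of the starting cells died.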 Activity calls are given as the source filed them. Rule for the calls: active = growth percent below 10; inactive = the rest.

Legend:
Test in all cases: NCI-60 one-dose screen, 48 h (100 = growth as untreated, 0 = no growth, -100 = all killed)
Details in all cases: 10 µM unless noted
HCT-15 colon = system: HCT-15 colon
HT29 colon = system: HT29 colon
SNB-75 CNS = system: SNB-75 CNS
SNB-19 CNS = system: SNB-19 CNS
U251 CNS = system: U251 CNS
PC-3 prostate = system: PC-3 prostate
SK-MEL-5 melanoma = system: SK-MEL-5 melanoma
UACC-62 melanoma = system: UACC-62 melanoma
LOX IMVI melanoma = system: LOX IMVI melanoma
SK-MEL-28 melanoma = system: SK-MEL-28 melanoma
SK-MEL-2 melanoma = system: SK-MEL-2 melanoma
EKVX NSCLC = system: EKVX NSCLC
SN12C renal = system: SN12C renal
UO-31 renal = system: UO-31 renal
TK-10 renal = system: TK-10 renal
ACHN renal = system: ACHN renal
CAKI-1 renal = system: CAKI-1 renal
A498 renal = system: A498 renal
CCRF-CEM leukemia = system: CCRF-CEM leukemia
MOLT-4 leukemia = system: MOLT-4 leukemia

Measured: growth

Cc1ccc(-c2nc(N3CCN(CC(=O)Nc4ccc(Cl)cc4)CC3)c3ccccc3n2)cc1
inactive: HCT-15 colon 79.9% | HT29 colon 80.8% | SNB-75 CNS 77.7% | SNB-19 CNS 93.1% | U251 CNS 92.5% | PC-3 prostate 80.6% | SK-MEL-5 melanoma 89% | UACC-62 melanoma 75.9% | LOX IMVI melanoma 97.4% | SK-MEL-28 melanoma 99.8% | SK-MEL-2 melanoma 103% | EKVX NSCLC 85.4% | SN12C renal 90.4% | UO-31 renal 64.1% | TK-10 renal 104% | ACHN renal 98.3% | CAKI-1 renal 85.2% | A498 renal 51.4% | CCRF-CEM leukemia 88.9% | MOLT-4 leukemia 62.1%

CCOC(=O)Nc1ccc(-c2nc(-c3cccc(OCCN4CCOCC4)c3)c(-c3ccnc(Br)c3)[nH]2)cc1
active: HT29 colon 8.48% | SNB-75 CNS 3.74% | MOLT-4 leukemia 7.57%
inactive: HCT-15 colon 11% | SNB-19 CNS 50.6% | U251 CNS 26.5% | PC-3 prostate 26.2% | SK-MEL-5 melanoma 38.1% | UACC-62 melanoma 32.9% | LOX IMVI melanoma 14.1% | SK-MEL-28 melanoma 30.6% | SK-MEL-2 melanoma 40.2% | EKVX NSCLC 61.1% | SN12C renal 59.9% | UO-31 renal 21.5% | TK-10 renal 87.4% | ACHN renal 43.9% | CAKI-1 renal 51.3% | A498 renal 49.9% | CCRF-CEM leukemia 26.4%

Oc1ccc(C#CCOc2ccccc2)cc1CNCCN(Cc1ccccn1)Cc1ccccn1
inactive: HT29 colon 25.5% | SNB-75 CNS 25.6% | SNB-19 CNS 20.7% | PC-3 prostate 27.7% | SK-MEL-28 melanoma 32.9% | SK-MEL-2 melanoma 61.2% | EKVX NSCLC 16% | SN12C renal 13.9% | TK-10 renal 26.2% | CAKI-1 renal 28.4%
active: HCT-15 colon 4.51% | U251 CNS 7.44% | SK-MEL-5 melanoma 1.89% | UACC-62 melanoma 9.83% | LOX IMVI melanoma 3.51% | UO-31 renal -2.48% | ACHN renal 9.66% | A498 renal -21.8% | CCRF-CEM leukemia 6.83% | MOLT-4 leukemia 1.72%

NC1CCN(c2nc(Nc3cccc(C(F)(F)F)c3)c3c(=O)[nH]ccc3n2)CC1
inactive: PC-3 prostate 19.3% | A498 renal 93.9%
active: HCT-15 colon -80% | HT29 colon -16.3% | SNB-75 CNS -76.8% | SNB-19 CNS -14.3% | U251 CNS -82.1% | SK-MEL-5 melanoma -96.2% | UACC-62 melanoma -80.4% | LOX IMVI melanoma -94.2% | SK-MEL-28 melanoma -85.4% | SK-MEL-2 melanoma -77.6% | EKVX NSCLC 4.44% | SN12C renal -75.8% | UO-31 renal -80.8% | TK-10 renal -26.9% | ACHN renal -70% | CAKI-1 renal -13.8% | CCRF-CEM leukemia -18.4% | MOLT-4 leukemia -37.9%

O=[N+]([O-])c1ccc(Cl)c(-c2cc(CCCCO)on2)c1
inactive: HCT-15 colon 110% | HT29 colon 103% | SNB-75 CNS 81.7% | SNB-19 CNS 95.4% | U251 CNS 101% | PC-3 prostate 104% | SK-MEL-5 melanoma 104% | UACC-62 melanoma 93.8% | LOX IMVI melanoma 97.6% | SK-MEL-28 melanoma 107% | SK-MEL-2 melanoma 118% | EKVX NSCLC 103% | SN12C renal 94.5% | UO-31 renal 86% | TK-10 renal 119% | ACHN renal 101% | CAKI-1 renal 87.2% | A498 renal 87.1% | CCRF-CEM leukemia 108% | MOLT-4 leukemia 109%

CC1=C([Se]CC(OC(=O)[C@@H](CSSC(C)(C)C)NC(=O)OC(C)(C)C)C(=O)NC(C)(C)C)C(=O)c2ccccc2C1=O (stereo not given in full)
active: HCT-15 colon -28.6% | HT29 colon -6.98% | SNB-75 CNS -95.8% | SNB-19 CNS -90.8% | U251 CNS -86.5% | PC-3 prostate -71.6% | SK-MEL-5 melanoma -97.6% | UACC-62 melanoma -88.1% | LOX IMVI melanoma -61.9% | SK-MEL-28 melanoma -96.3% | SK-MEL-2 melanoma 7.82% | EKVX NSCLC -74.2% | SN12C renal -73.3% | TK-10 renal -96% | ACHN renal -83% | CAKI-1 renal -52.1% | A498 renal -28.9% | CCRF-CEM leukemia -21.6%
inactive: UO-31 renal 15.4% | MOLT-4 leukemia 15.8%

Cc1ccc(C(C)C)cc1C(=O)C[n+]1ccccc1
inactive: HCT-15 colon 99.7% | HT29 colon 88.2% | SNB-75 CNS 95% | SNB-19 CNS 106% | U251 CNS 104% | PC-3 prostate 99.1% | SK-MEL-5 melanoma 106% | UACC-62 melanoma 106% | LOX IMVI melanoma 100% | SK-MEL-28 melanoma 97.3% | SK-MEL-2 melanoma 107% | EKVX NSCLC 99.7% | SN12C renal 102% | UO-31 renal 87.5% | TK-10 renal 103% | ACHN renal 95.6% | CAKI-1 renal 99.6% | A498 renal 81.5% | CCRF-CEM leukemia 113% | MOLT-4 leukemia 88.4%

COc1nc2ccc(C)cc2cc1-c1nc2c(cnn2-c2ccccc2)c(=O)[nH]1
inactive: HCT-15 colon 61.8% | HT29 colon 48.3% | SNB-75 CNS 87.2% | SNB-19 CNS 84% | U251 CNS 82.6% | PC-3 prostate 65.9% | SK-MEL-5 melanoma 76.9% | UACC-62 melanoma 60.2% | LOX IMVI melanoma 70.4% | SK-MEL-28 melanoma 81.9% | SK-MEL-2 melanoma 60.5% | EKVX NSCLC 85.1% | SN12C renal 98.3% | UO-31 renal 69.4% | TK-10 renal 109% | ACHN renal 94.3% | CAKI-1 renal 86.9% | A498 renal 72.7% | CCRF-CEM leukemia 79.4% | MOLT-4 leukemia 75.2%

O=c1[nH]c2c(ccc3cnccc32)c2c1CCC2
active: HCT-15 colon 1.99% | HT29 colon 7.54% | SNB-75 CNS -33.4% | SNB-19 CNS 3.98% | U251 CNS 5.85% | PC-3 prostate 0.402% | SK-MEL-5 melanoma -48.5% | UACC-62 melanoma -81.3% | LOX IMVI melanoma 0.937% | SK-MEL-28 melanoma -52.7% | SK-MEL-2 melanoma -15.9% | EKVX NSCLC -13.5% | SN12C renal 7.16% | UO-31 renal -11.5% | TK-10 renal -5.65% | ACHN renal 6.67% | CAKI-1 renal -19.9% | A498 renal -51.5% | CCRF-CEM leukemia -22.3%
inactive: MOLT-4 leukemia 15.9%

CC([C@H]1CCC2C3CCC4C[C@@H](NC=O)CC[C@]4(C)C3CC[C@@]21C)N(C)C (stereo not given in full)
inactive: SNB-19 CNS 44.6% | EKVX NSCLC 29% | SN12C renal 19.9% | TK-10 renal 49.1% | A498 renal 29.1%
active: HCT-15 colon -59.7% | HT29 colon -49.4% | SNB-75 CNS -1.26% | U251 CNS 4.82% | PC-3 prostate 5.08% | SK-MEL-5 melanoma -96.7% | UACC-62 melanoma -51.3% | LOX IMVI melanoma -58.7% | SK-MEL-28 melanoma -94.2% | SK-MEL-2 melanoma -7.03% | UO-31 renal 0.264% | ACHN renal 6.15% | CAKI-1 renal -10.1% | CCRF-CEM leukemia -21.6% | MOLT-4 leukemia -49.9%

CN(C)CC#Cc1ccc2ncc(C#N)c(Nc3ccc(F)c(Cl)c3)c2c1
active: A498 renal -11.8%
inactive: HCT-15 colon 32% | HT29 colon 66% | SNB-75 CNS 48.1% | SNB-19 CNS 76.4% | U251 CNS 63.8% | PC-3 prostate 40.5% | SK-MEL-5 melanoma 51.4% | UACC-62 melanoma 42.9% | LOX IMVI melanoma 49% | SK-MEL-28 melanoma 69.4% | SK-MEL-2 melanoma 38.3% | EKVX NSCLC 30.8% | SN12C renal 35.4% | UO-31 renal 18% | TK-10 renal 27.1% | ACHN renal 10.5% | CAKI-1 renal 17.1% | CCRF-CEM leukemia 81.7% | MOLT-4 leukemia 53.7%

COc1ccc(/C=C(/C#N)n2nnc3cccc(F)c32)cc1
inactive: HCT-15 colon 13.2% | SNB-19 CNS 24.6% | U251 CNS 14.3% | PC-3 prostate 27.1% | UACC-62 melanoma 17.9% | SK-MEL-28 melanoma 48.1% | EKVX NSCLC 36.8% | SN12C renal 28.9% | UO-31 renal 26.2% | TK-10 renal 46.5% | ACHN renal 31.5% | CAKI-1 renal 22.8% | CCRF-CEM leukemia 21.3% | MOLT-4 leukemia 13.8%
active: HT29 colon 1.29% | SNB-75 CNS -43.5% | SK-MEL-5 melanoma -7.21% | LOX IMVI melanoma 5.5% | SK-MEL-2 melanoma -10.4% | A498 renal -7.93%

COc1c(N2CC3CCCN(C(C)=O)C3C2)c(F)cc2c(=O)c(C(=O)N[C@H]3C(O)[C@@H](O)C(CO)O[C@H]3O)cn(C3CC3)c12 (stereo not given in full)
inactive: HCT-15 colon 98.5% | HT29 colon 105% | SNB-75 CNS 100% | SNB-19 CNS 99.4% | U251 CNS 102% | PC-3 prostate 108% | SK-MEL-5 melanoma 101% | UACC-62 melanoma 101% | LOX IMVI melanoma 87.1% | SK-MEL-28 melanoma 112% | SK-MEL-2 melanoma 111% | EKVX NSCLC 103% | SN12C renal 98.9% | UO-31 renal 92.2% | TK-10 renal 105% | ACHN renal 105% | CAKI-1 renal 101% | A498 renal 103% | CCRF-CEM leukemia 105% | MOLT-4 leukemia 116%

Oc1ccc(CCl)c2cccnc12
inactive: HCT-15 colon 36.6% | HT29 colon 104% | SNB-75 CNS 64.7% | SNB-19 CNS 80.6% | U251 CNS 59.7% | PC-3 prostate 83.6% | SK-MEL-5 melanoma 89.9% | UACC-62 melanoma 100% | LOX IMVI melanoma 55% | SK-MEL-28 melanoma 82.9% | SK-MEL-2 melanoma 81.2% | EKVX NSCLC 51.6% | SN12C renal 77% | UO-31 renal 45.3% | TK-10 renal 104% | ACHN renal 64.1% | CAKI-1 renal 88.8% | A498 renal 101% | CCRF-CEM leukemia 31.8% | MOLT-4 leukemia 82.6%
